M1 antag = human CHRM1 antagonism. P11229. CHO-K1 hM1, Fluo-8 calcium fluorescence, ACh EC80 antagonist. inhibition, % at 3 µM. actives 1.3% (n = 360,000). AID 588852;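 active = percent inhibition above its own plate's cutoff, namely the mean of that plate's compound wells plus 3 SD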;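 note: peak over basal fluorescence ratio during 140 s after agonist addition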
Target sequence (P11229 whole entry, looked up): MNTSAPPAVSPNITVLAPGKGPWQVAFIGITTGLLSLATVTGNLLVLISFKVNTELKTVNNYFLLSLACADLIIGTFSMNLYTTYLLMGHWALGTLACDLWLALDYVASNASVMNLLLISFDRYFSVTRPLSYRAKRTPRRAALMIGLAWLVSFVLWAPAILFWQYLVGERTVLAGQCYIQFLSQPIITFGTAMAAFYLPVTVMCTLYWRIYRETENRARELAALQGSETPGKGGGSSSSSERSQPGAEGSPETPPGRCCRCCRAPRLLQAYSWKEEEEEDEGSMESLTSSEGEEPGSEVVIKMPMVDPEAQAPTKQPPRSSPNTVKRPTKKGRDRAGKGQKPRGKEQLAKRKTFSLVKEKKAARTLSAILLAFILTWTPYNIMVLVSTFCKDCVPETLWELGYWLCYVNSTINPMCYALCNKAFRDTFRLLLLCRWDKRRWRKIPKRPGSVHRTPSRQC
CHO-K1 Ca antag = counter-screen for M1 antagonists: effect in parental CHO-K1 cells; inhibition, % at 3 µM; actives 0.6% (n = 360,000); ATP-induced calcium, Fluo-8 fluorescence; AID 602250;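 active = inhibition above a per-plate cutoff, the plate's mean sample inhibition plus 3 SD, cut at about 24% in these data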
CHO-K1 Ca PAM = counter-screen for M1 PAMs: effect in parental CHO-K1 cells; AID 602247; ATP EC20, Fluo-8 calcium fluorescence; 0% at ATP EC20, 100% at ATP max; actives 0.02% (n = 360,000); activation, % at 3 µM;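 active = activation above the run cutoff, the mean activation of all test compounds plus 3 SD, cut at about 40% in these data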;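 note: peak over basal fluorescence ratio in a 140 s read after ATP addition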
CHRM1 PAM = potentiates human M1 receptor response to acetylcholine; activation, % at 3 µM; P11229; actives 0.088% (n = 360,000); CHO-K1 hM1, Fluo-8 calcium fluorescence, ACh EC20; 0% = ACh EC20, 100% = maximal ACh; in the data active = activation above about 19%, passing the limit was not always enough
CHO-K1 Ca ag = nonselective activator or artifact in parental CHO-K1 cells | Fluo-8 calcium fluorescence; scaled to maximal ATP response, vehicle zero | activation, % at 3 µM | actives 0.48% (n = 360,000); in the data active = activation above about 15%;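 note: untransfected CHO-K1 host cells lacking M1 receptor as counterscreen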
M1 ag = activates human CHRM1 receptor; activation, % at 3 µM; AID 588814; P11229; actives 0.33% (n = 360,000); CHO-K1 hM1, Fluo-8 calcium fluorescence, agonist mode; 0% DMSO, 100% acetylcholine EC100;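 active = activation above the run's mean compound activation plus 3 SD, cut at about 16% in these data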;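 note: peak over basal fluorescence ratio within a 140 s kinetic read after compound addition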
A number is an active result; . = inactive; / = no result shown. Shown are actives, neighbours in structure and some others; about 2.4% of the full set was active somewhere.

SMILES | M1 antag | CHO-K1 Ca antag | CHO-K1 Ca PAM | CHRM1 PAM | CHO-K1 Ca ag | M1 ag
O=C(O)c1cccc2c1-c1c(cccc1[N+](=O)[O-])C2 | . | . | . | . | . | .
CC(C)c1ccccc1OCCCCN1CCCCC1 | 64 | . | . | . | . | .
COc1cccc(CC2(CO)CCN(CC3=CC[C@H]4C[C@@H]3C4(C)C)CC2)c1 | 36 | . | . | . | . | .
COCCCNCCOCCSc1ccc(Cl)cc1 | . | . | . | . | . | .
Cc1c(C(=O)c2ccc(N(C)C)cc2)c2ccccn2c1CCC#N | . | 25 | . | . | . | .
O=C(NN1C(=O)/C(=C/c2ccc(O)cc2)SC1=S)c1ccccc1O | . | . | . | . | . | .
O=C(NCCCN1CCOCC1)c1ccc2c(c1)N(Cc1cccc(Cl)c1)C(=O)CS2 | 65 | . | . | . | . | .
O=c1cc(-c2c(O)c3ccccc3n(Cc3ccccc3)c2=O)[nH][nH]1 | . | . | . | . | 16.8 | .
COc1cccc(C(=O)Nc2cc(C)ccc2NC(=O)COc2ccccc2)c1 | 48 | . | . | . | . | .
CC(=O)Nc1ccc(CN2C(=O)C(C)(C)ON=C2c2ccc(C(F)(F)F)cc2)cc1 | . | 37 | . | . | . | .
Cc1ccc(C(=O)Oc2coc(CSc3nnc(NC(=O)C4CC4)s3)cc2=O)cc1C | . | . | . | . | . | .
CCC(NC(=S)NCc1ccc(F)cc1)c1ccc(C(C)C)cc1 (configuration not stated) | 96.7 | . | . | . | . | .
CC(C)(C)OC(=O)N1CCCC(C(=O)Nc2ccc(C(=O)N3CCCC3)cc2)C1 (configuration not stated) | . | . | . | . | . | .
O=[N+]([O-])c1ccc(NN=C2CC3CCC2C3)c([N+](=O)[O-])c1 (configuration not stated) | 39 | . | . | . | . | .
CC(C)Oc1ccc(Cn2c(-c3ccco3)n[nH]c2=S)cc1 | 29 | . | . | . | . | .
CN1CCN(CC(=O)N2c3ccccc3Sc3ccccc32)CC1 | 99.9 | . | . | . | . | .
CCCC(C)C(=O)Nc1ccc(S(=O)(=O)N2CCCC2)cc1 (configuration not stated) | . | . | . | . | . | .
CCN1CCN(c2c(Cl)cccc2NC(=O)c2ccc([N+](=O)[O-])o2)CC1 | 43 | . | . | . | . | .
COc1cccc(CNc2ncc(C(=O)Nc3cc(OC)c(OC)c(OC)c3)c(C)n2)c1 | . | . | . | . | . | .
COc1ccc(NC(=S)N/N=C2/CCCc3c(C)cc(C)cc32)cc1 | . | . | . | . | . | .
COc1ccc(NC(=O)c2cccc(N3C(=O)C4C5C=CC(C5)C4C3=O)c2)c(OC)c1 (configuration not stated) | . | . | . | . | . | .
CCCN(CCC)CCCNC(=O)C1CCC(CNS(=O)(=O)c2cccc3nsnc23)CC1 (configuration not stated) | 51 | . | . | . | . | .
c1ccc(Nc2ncnc3sccc23)cc1 | . | . | . | . | . | .
CC(C)c1ccccc1OCCCCCN1CCOCC1 | 62 | . | . | . | . | .

Screening data deposited in PubChem BioAssay by The Scripps Research Institute Molecular Screening Center.
